Compound activity (PubChem)
Only some compounds are listed: those with a hit (about 5.9% of all), similar ones and a draw of the others.
GLP1R cytotox – qHTS of GLP-1 Receptor Inverse Agonists: Cytotox Screen; HEK293 cAMP-luciferase reporter cells, luminescence, 24 h; Potency, µM (top dose mostly 38.3 µM), without a hit: top-dose activity change, negative = inhibition, hits mostly inhibitors; 0.13% of 410,000 active;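 also: loss of luciferase light is scored as toxicity; % is scaled to controls: 0 for no effect and ±100 for the full control effect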
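Step one: seed cells (200 cells/uL, DMEM with 10% Nu serum, 1% pen-strep). Step two: 12-hour incubation at 37 deg C. Step three: pin 23 nL compound, incubate 24 hr. Step four: add luciferase reagent, read luminescence 12 min later.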
RORgamma inh – qHTS for inhibitors of ROR gamma transcriptional activity; Nuclear receptor ROR-gamma (Mus musculus), P51450; Drosophila S2 Gal4-RORgamma UAS-luciferase reporter, 20 h; Potency, µM (series often up to 53.6 µM), inactives show at the top dose activity change, negative = inhibition, hits mostly inhibitors; 5.4% of 310,000 active; AID 2551, 2010; also: % is scaled to controls: 0 for no effect and ±100 for the full control effect; nearly all actives have a fitted effect of over 60% in size
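Luminescence from a UAS-regulated Photinus luciferase reporter in stably transfected Drosophila Schneider cells is measured; decreased signal marks ROR gamma inhibition. Fusion expression is induced by 700 uM copper sulfate for 20 hr.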
VP16 counter – VP16 counterscreen qHTS for inhibitors of ROR gamma transcriptional activity; 3.5% of 310,000 active; AID 2546, 2010; Drosophila S2 Gal4-VP16 UAS-luciferase, luminescence, 20 h; Potency, µM (titrated, usually from 53.6 µM), for inactives: at the top dose activity, negative = inhibition, hits mostly inhibitors;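 also: Gal4-VP16 expression switched on by copper sulfate through the metallothionein promoter; % is scaled to controls: 0 for no effect and ±100 for the full control effect; nearly all actives have a fitted effect of over 50% in size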
GLP-1R inv ag – qHTS of GLP-1 Receptor Inverse Agonists (Inhibition Mode) | HEK293 GLP-1R CRE-luciferase, luminescence, 24 h; GLP-1R form is constitutively active | 1.6% of 410,000 active | Potency, µM (titrated, usually from 38.3 µM), for inactives: at the top dose activity change, negative = inhibition, hits mostly inhibitors; also: % is scaled to controls: 0 for no effect and ±100 for the full control effect; nearly all actives have a fitted effect of over 55% in size
Target sequence (P43220 whole entry, looked up): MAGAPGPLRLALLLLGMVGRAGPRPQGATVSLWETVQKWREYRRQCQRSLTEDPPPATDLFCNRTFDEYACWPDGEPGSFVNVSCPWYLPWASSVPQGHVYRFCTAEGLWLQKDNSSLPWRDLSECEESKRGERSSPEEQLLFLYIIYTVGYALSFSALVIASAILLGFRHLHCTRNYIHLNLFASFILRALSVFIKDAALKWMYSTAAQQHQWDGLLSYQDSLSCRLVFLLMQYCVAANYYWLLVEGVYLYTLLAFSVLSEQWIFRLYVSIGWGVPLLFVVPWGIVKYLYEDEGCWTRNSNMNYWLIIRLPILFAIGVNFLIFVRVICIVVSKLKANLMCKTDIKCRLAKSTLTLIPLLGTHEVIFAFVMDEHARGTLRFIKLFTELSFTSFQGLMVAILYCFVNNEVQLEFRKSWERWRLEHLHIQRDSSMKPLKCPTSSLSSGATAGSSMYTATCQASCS
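HEK293 cells stably co-expressing constitutively active GLP-1R and a cAMP-responsive luciferase reporter were seeded in DMEM with 10% Nu serum, given compounds after 12 h, and incubated 24 h at 37 deg C. Luminescence was then read.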
GLP-1R agonist – qHTS of GLP-1 Receptor Agonists. Glucagon-like peptide 1 receptor (Homo sapiens), P43220. HEK293 GLP-1R CRE-luciferase, luminescence, 4-6 h; cells express a hypersensitive GLP-1R form. Potency, µM (doses to about 45.6 µM), for inactives: at the highest dose activation, usual class: activators. 0.007% of 380,000 active. AID 624172, 2012; also: % of control where 0% means no effect
Active calls of the source: *; ? = inconclusive; nt = not tested or not shown; [ ] = another dose, or the depositor's remark. Calls follow the shape of the dose curve; as a rule, active = well fitted curve in the direction sought with a large enough effect; inconclusive = small, poorly fitted or top-dose-only effect, or another doubt; inactive = no such curve, though single readings can be large; an effect the other way counts as inactive or inconclusive. Potency is read from the fitted curve at half-maximal effect.

SMILES	GLP1R cytotox	RORgamma inh	VP16 counter	GLP-1R inv ag	GLP-1R agonist
CCOC(=O)CNC(=O)CSc1nnc(NC(=O)c2ccc(C)cc2)s1	34%	5.6µM*	6.3µM*	?	-2%
CC(C)=CCC(C)(C)CNC(=O)NC1CCCCC1	-1%	-5%	-4%	10µM*	-3%
O=C(CN(c1cc(C(F)(F)F)ccc1Cl)S(=O)(=O)c1ccccc1)NCCc1ccccc1	5%	nt	nt	?	-13%
CC(C)Oc1ccc(CNC(=O)CCCN2C(=O)c3cccnc3Oc3ccc(Cl)cc32)cc1	-6%	nt	nt	-15%	nt
CCN1C(=O)[C@H]2[C@H]3[C@H](O)[C@H](O)C/C(=N/OCC(C)C)[C@@H]3CC[C@@H]2C1=O	nt	10%[10 µM]	-7%[10 µM]	nt	nt
CCCn1c(CNS(=O)(=O)c2ccc(C)cc2)nc2ccccc21	-11%	11µM*	?	-23%	3%
Cc1cc(OC(C)C(=O)N2CCC(c3nc4ccccc4o3)CC2)ccc1Cl (stereo not drawn)	-5%	nt	nt	?	nt
COc1ccc2c(c1)C(c1ccccc1OC)CC(=O)O2 (stereo not drawn)	nt	4%	0%	nt	nt
O=C(Nc1nnc(-c2cccs2)o1)c1cc(-c2ccccc2)nc2ccccc12	-15%	1.4µM*	2.5µM*	?	-3%
CC(=O)O[C@H]1CC[C@]2(C)[C@H]3CC=C4[C@@H]5[C@@H](C)[C@H](C)CC[C@]5(C(=O)O)CC[C@@]4(C)[C@]3(C)CC[C@H]2C1(C)C	nt	?	8%	nt	nt
Cc1ccc(NC(=O)N2CCC(n3c(C)nc4cccnc43)CC2)c(Cl)c1	2%	nt	nt	12%	nt
COc1cccc(-c2nc(SCc3cccc(Br)c3)n3[nH]c(=O)cc3n2)c1	1%	nt	nt	5%	nt
CCn1c(O)c(N=NC2=NC(=O)CS2)c2ccccc21	?	10µM*	?	8%	-6%
CC(CN1CCOCC1)C(Cc1ccccc1)(Cc1ccccc1)C(=O)N1CCCC1 (stereo not drawn)	nt	nt	nt	nt	-5%[110 µM]
COc1ccc(NC(=O)COC(=O)c2c3c(nc4ccccc24)CCCC3)cc1Cl	?	21%	-13%	3.5µM*	-5%
O=c1c2cc(Br)ccc2nc(-c2ccc([N+](=O)[O-])cc2)n1O	1%[7.66 µM]	?	8%	5%[7.66 µM]	1%
COc1ccc(-c2nc3c4ccccc4ccn3c2CN2CCCCC2)cc1	-13%	7.9µM*	-13%	?	10%
Cc1cc(Cl)ccc1NC(=S)NCc1ccccc1	-7%	4µM*	4%[0.365 µM]	11µM*	3%
O=C(N/N=C/c1cn(-c2ccccc2)nc1-c1cccnc1)c1cccnc1	-16%	14µM*	?	28%	7%
COc1cc(/C=C2\SC(=S)N(Nc3ccccc3)C2=O)ccc1O	10µM*	?	?	?	-1%
COc1cc(OC)cc(-c2nc3ccccc3c(=O)n2OC(=O)c2ccccc2C)c1	?	13µM*	?	?	0%
O=C(NCC1CCN(Cc2ccc(F)cc2)CC1)c1cc2ccc3cccnc3c2[nH]1	1%	nt	nt	?	nt
COc1ccccc1CNC(=O)c1nnn(CC(=O)Nc2c(C)cccc2C)c1N	21%	nt	nt	6%	nt
O=C1CCCC=C1[C@H](CCc1ccccc1)OC(=O)c1ccc(Br)cc1	nt	19%[10 µM]	18%[10 µM]	nt	nt
O=C(NNC(=S)Nc1ccccc1Cl)c1ccccc1	11%	13µM*	-22%	20%	-5%
SMILES	GLP1R cytotox	RORgamma inh	VP16 counter	GLP-1R inv ag	GLP-1R agonist
Cc1c(Cl)cccc1NC(=O)CSc1ncc(S(=O)(=O)c2ccc(C(C)C)cc2)c(=O)[nH]1	-8%	nt	nt	7%	-1%
CCN1CC(CN(C)Cc2cn(-c3cccc(C)c3)nc2-c2cccc(F)c2)CC1=O (stereo not drawn)	-19%	26%	-10%	10µM*	?
COc1ccc(NC(=O)Cn2nnc(-c3ccccc3NS(=O)(=O)c3ccccc3)n2)cc1	-1%	-32%[10 µM]	?	7.1µM*	-2%
Cc1sc2ncnc(SCC(=O)c3ccc(O)cc3O)c2c1C	2%	13µM*	?	17%	9%
CC1=NN(C(N)=S)C(=O)C1N=Nc1ccccc1Cl (stereo not drawn)	3%	0.63µM*	1µM*	?	-3%
CCOC(=O)c1c(C)oc2ccc(O)c(CN(C)C)c12	-18%	-4%[0.365 µM]	nt	-26%	-15%
C[C@@H]1CC[C@]2(C(=O)O)CC[C@]3(C)C(=CCC4[C@@]5(C)C[C@@H](O)[C@H](O)[C@@](C)(CO)C5CC[C@]43C)C2[C@H]1C (stereo partly drawn)	nt	-35%	18µM*	nt	nt
O=[N+]([O-])c1ccc(Oc2cccc3cccnc23)c([N+](=O)[O-])c1	-14%	8.9µM*	?	-26%	0%
CCOc1ccccc1NC(=O)CSc1nc2ccccc2nc1N1CCOCC1	6%	15%	0%	10µM*	5%
CCC(C(=O)Nc1ccccc1OC)n1c(C(=O)OC)cc2sc(Cl)cc21 (stereo not drawn)	24%	nt	nt	?	nt
O=C(CCc1nnc2n(Cc3ccccc3Cl)c(=O)c3ccccc3n12)Nc1ccccc1	-1%	nt	nt	3%	nt
CCN1C(=O)C(CC(=O)Nc2ccc(Br)cc2)N(CCCc2ccccc2)C1=S (stereo not drawn)	?	?	?	2µM*	-10%
COc1cc(C(C(=O)NC2CCCC2)N(Cc2ccco2)C(=O)c2snc(C(N)=O)c2N)cc(OC)c1OC (stereo not drawn)	1%	14%	?	-7%	2%
Cc1ccc(S(=O)(=O)Nc2c(O)ccc3ccccc23)cc1	-23%	nt	nt	-16%	2%
CS(=O)(=O)N1CCc2cc(C(=O)Nc3ccc(C(F)(F)F)cc3)ccc21	-18%	nt	nt	-14%	nt
COc1ccc(C2CC(c3ccccc3)Oc3ccc(C(C)(C)C)cc32)cc1 (stereo not drawn)	nt	-15%	-8%	nt	nt
O=c1c2cc(Br)ccc2nc(-c2cccc(C(F)(F)F)c2)n1O	?	3.5µM*	20µM*	-16%	-26%
C/C(=N\NC(=S)Nc1ccccc1)C1Cc2ccccc2C(=O)O1 (stereo not drawn)	?	25%	-3%	?	2%
Cc1c(CC(=O)NCCCCCC(=O)O)c(=O)oc2cc3c(cc12)CCC(C)(C)O3	-5%	14%	0%	-7%	4%
CC1(C)Cc2ccccc2-c2n[nH]c(=S)n21	-7%	2.8µM*	0.89µM*	6%	-1%
C[C@H](OC(=O)N1CCN(C(c2ccccc2)c2ccccc2)CC1)[C@@H]1O[C@@]2(C)CCC[C@H]1O2	33%	nt	nt	10µM*	16%
Cc1cc(C)c2c(=O)n(CC(=O)N3CCC(Cc4ccccc4)CC3)sc2n1	nt	?	4µM*	nt	nt
CS(=O)(=O)N1CCC2(CC1)CN(c1ccccc1)C2	nt	25%	-11%	nt	nt
COC(=O)[C@H](Cc1ccccc1)NC(=O)O[C@H]1C(=O)c2cc(OC)ccc2O[C@@H]1c1ccc(OC)c(Br)c1	nt	-1%	10%	nt	nt
Cc1ccc(C)c(NC(=O)c2nc(-c3ccccc3)n(-c3ccccc3)n2)c1	-6%	?	13%	0%	-4%
O=C(CC(C(=O)O)c1ccc(Cl)cc1)c1ccccc1 (stereo not drawn)	-10%	20%	-6%	9%	3%
